# FLuc modulator: firefly luciferase modulation, counter-screen for miR-21 project. Potency, µM (top dose mostly 57.5 µM), for inactives: at the top dose activity change, negative = inhibition, actives largely listed as inhibitors. P08659. 360,000 tested, 6.9% active. purified FLuc, Km substrates, luminescence inhibition. AID 588342;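 also: plate controls were vehicle for no effect and reference inhibitor for full effect; nearly all actives have a fitted effect of over 55% in size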
# Target sequence (P08659 whole entry, looked up): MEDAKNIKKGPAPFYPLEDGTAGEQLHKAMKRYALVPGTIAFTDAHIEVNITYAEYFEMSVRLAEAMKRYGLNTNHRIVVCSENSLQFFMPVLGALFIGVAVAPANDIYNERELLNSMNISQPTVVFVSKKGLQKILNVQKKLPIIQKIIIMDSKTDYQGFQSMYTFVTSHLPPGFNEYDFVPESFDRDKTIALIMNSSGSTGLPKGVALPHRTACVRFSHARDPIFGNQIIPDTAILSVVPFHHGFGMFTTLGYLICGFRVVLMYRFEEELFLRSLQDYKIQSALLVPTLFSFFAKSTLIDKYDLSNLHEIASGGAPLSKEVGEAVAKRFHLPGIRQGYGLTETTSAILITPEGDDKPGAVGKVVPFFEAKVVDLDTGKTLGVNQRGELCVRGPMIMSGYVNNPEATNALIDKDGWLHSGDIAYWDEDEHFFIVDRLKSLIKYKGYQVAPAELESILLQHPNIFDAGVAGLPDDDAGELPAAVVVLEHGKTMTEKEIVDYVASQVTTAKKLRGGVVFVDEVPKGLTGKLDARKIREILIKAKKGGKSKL
#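 Purified P. pyralis luciferase (10nM final) with 10uM D-luciferin and 10uM ATP (Km levels) in 50mM Tris acetate pH 7.5, 10mM Mg acetate, 0.01% Tween-20, 0.05% BSA; qHTS 6-point titration, ~60 µM downward; luminescence read.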
# Rab9 promoter act: activates the Rab9 promoter; Potency, µM (series often up to 9.22 µM), for inactives: at the highest dose activation, negative = inhibition, hits mostly activators; Huh7 Rab9 promoter-luciferase reporter, luminescence, 24 h; 320,000 tested, 2.8% active; also: % of control where 0% means no effect; nearly all actives have a fitted effect of over 60% in size
#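 Steps: seed 1500 Huh7 Rab9-luc cells per well, rest 2 h at 37 °C; add compound in DMSO; incubate 24 h; add luciferase reagent, 10 min ambient; read luminescence.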
# Luc counter: Kinase-Glo luciferase inhibition (counter-screen). Q27757. Potency, µM (top dose mostly 38.3 µM), without a hit: at the top dose activity change, negative = inhibition, hits mostly inhibitors. 200,000 tested, 0.28% active. Kinase-Glo luciferase, ATP luminescence, 8 min. AID 1379; also: % is scaled to controls: 0 for no effect and ±100 for the full control effect; nearly all actives have a fitted effect of over 60% in size
#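 Luminescence was the read-out, taken after 8-minute incubation at ambient temperature. Luciferase turned over luciferin with 10 uM ATP in imidazole pH 7.2 buffer containing KCl, MgCl2, Tween 20 and BSA.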
# SMN2 splice up: SMN2 splice variant enhancement; HEK293 SMN2-luciferase splicing reporter, luminescence, 30-36 h; 210,000 tested, 2.8% active; Potency, µM (series often up to 46.1 µM), without a hit: at the top dose activity change, positive = activation, usual class: activators; also: % of control where 0% means no effect; nearly all actives have a fitted effect of over 55% in size
#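 qHTS luciferase splicing reporter: luminescence rises when SMN2 exon 7 is included in transfected HEK293 cells. Compound exposure lasted 30-36 h at 37C, with 4.5 mM final sodium butyrate as control, followed by a ONE-Glo read.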
# ELG1 genotoxic: genotoxicity induction in ELG1-luciferase HEK293T cells. 330,000 tested, 1.3% active. Potency, µM (highest dose often 46 µM), inactives show top-dose activity change, positive = activation, usual class: activators. AID 504466. HEK293T ELG1-luciferase reporter, luminescence, 16 h; also: % of control where 0% means no effect; nearly all actives have a fitted effect of over 60% in size
#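 Reporter readout depends on ELG1 protein level, which increases with genetic stress. After 16 hr compound exposure at 37 °C, luciferase activity was quantified using ONE-Glo.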
# NPC1 promoter act: NPC1 promoter activation | Huh7 NPC1 promoter luciferase reporter, 24 h | Potency, µM (series often up to 9.22 µM), without a hit: at the highest dose activation, hits mostly activators | 320,000 tested, 2.4% active | AID 485313; also: % of control where 0% means no effect; nearly all actives have a fitted effect of over 60% in size
#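 Readout is luciferase luminescence, reflecting NPC1 promoter activation in stably transfected Huh7 cells after 24 h compound exposure at 37 °C in reduced-serum medium with 10% FBS.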
# An asterisk follows results filed as active; ? = inconclusive; / = not tested or not shown; [ ] = another dose, or the depositor's remark. A selection: hits, their analogues and other compounds. The true share with any hit is near 7.5%. Calls follow the shape of the dose curve; as a rule, active = well fitted curve in the direction sought with a large enough effect; inconclusive = small, poorly fitted or top-dose-only effect, or another doubt; inactive = no such curve, though single readings can be large; an effect the other way counts as inactive or inconclusive. Potency is read from the fitted curve at half-maximal effect.
SMILES,FLuc modulator,Rab9 promoter act,Luc counter,SMN2 splice up,ELG1 genotoxic,NPC1 promoter act
CCCC(=O)Nc1cc(C)c(NC(=O)c2ccccn2)cn1,-19.0%,?,-8.5%,7.9%,3.9%,24.0%
COc1cccc2c(N/N=C/c3ccccc3)cc(C)nc12,1.5%,-5.4%,/,/,-1.2%,-0.2%
O=[N+]([O-])c1ccc2nc(/C=C/c3ccc(Cl)cc3)[nH]c2c1,5.36µM*,?,-1.0%,20.8%,-0.6%,?
Cc1cc(Cl)ccc1OCc1cn2cccnc2n1,12µM*,3.16µM*,-3.9%,12.6µM*,?,3.55µM*
CC(C)Cc1cc(C(=O)Nc2cccc(O)c2)no1,0.675µM*,?,/,/,?,?
CC1CCCCC1NC(=O)C1CCCN(S(=O)(=O)c2ccc(-n3cnnn3)cc2)C1 (configuration not stated),1.4%,1.3%,/,/,-11.7%,1.1%
COc1ccccc1C(=O)NN1C(=O)/C(=C/c2cccn2C)SC1=S,?,0.0%,/,/,0.1%,6.8%
COc1ccc2nc(C)cc(N/N=C/c3cccc(OC)c3O)c2c1,16.9µM*,-0.2%,/,/,4.7%,-3.6%
COc1ccc(C(=O)N2CCN(Cc3cc(=O)n4nc(-c5ccccc5C)sc4n3)CC2)cc1OC,-3.0%,/,/,/,/,/
CCCCC(=O)N1CCCC(c2nc(-c3cccc(OC)c3)no2)C1 (configuration not stated),16.9µM*,?,-6.0%,/,14.1%,?
C[C@@H]1CCC2C(C)(C)C3CC21CC[C@@]3(C)O (some centres not stated),/,/,0.0%,6.8%,/,/
O=C(O)/C=C/c1cn(-c2ccccc2)nc1-c1ccccc1,13.5µM*,9.1%,/,/,-0.7%,-1.1%
CCOc1ccc(NC(=O)Cn2c(=O)cc(C)c3c(C)nn(-c4cccc(Cl)c4C)c32)cc1,-2.1%,/,/,/,/,/
Cn1ncc2c(O/N=C(\N)c3ccc(C(C)(C)C)cc3)ncnc21,15.1µM*,-41.4%,/,/,-22.3%,-43.2%
C=CCNC(=O)c1nn2cccnc2c1Cl,-2.1%,6.6%,1.9%,24.5%,3.4%,5.5%
O=C(Nc1nnc(-c2ccc(Cl)cc2)o1)c1cccc(N2C(=O)CCC2=O)c1,12µM*,0.5%,-0.7%,12.3%,0.7%,2.1%
NC(=O)c1ccccc1NC(=O)Nc1cccc(Cl)c1Cl,-12.2%,-3.1%,-0.1%,4.5%,4.8%,0.0%
O=C(Nc1ccc(N2CCCC2)cc1)c1ccc(Br)o1,10.7µM*,0.355µM*,-16.7%,?,?,0.501µM*
Cc1ccc(CN2CC(C(=O)Nc3ccncc3)CC2=O)cc1 (configuration not stated),-0.5%,14.9%,/,/,-2.5%,-0.8%
Cc1ccc2c(c1)c1c(n2C)-c2[nH]ncc2CC1,13.5µM*,23.0%,-3.4%,13.3%,12.3%,6.6%
COc1cccc(-c2noc(C3CCCN(C(=O)c4ccccc4OC)C3)n2)c1 (configuration not stated),21.3µM*,29.8%,/,/,10.0%,?
O=C(O)CN1C(=O)/C(=C\c2cccc(OCc3ccccc3)c2)SC1=S,15.1µM*,6.6%,/,/,5.2%,2.7%
Oc1c(Br)cc(/C=N/Nc2nncc3ccccc23)cc1Br,9.53µM*,28.9%,/,/,12.0%,?
CCc1cccc(NC(=O)C(Cc2ccccc2)NS(=O)(=O)c2ccc3c(c2)oc(=O)n3C)c1 (configuration not stated),0.1%,/,/,-14.0%,/,/
CCCCn1nnc(NC(=O)c2ccc(-c3cccc(Cl)c3)o2)n1,?,10.9%,-1.7%,-9.9%,0.1%,14.0%
S=C(NCCc1ccccc1)NN=C1CCCCCC1,16.9µM*,?,-2.2%,12.6µM*,?,?
C/C(=N\NC(=O)c1csc(C)c1C)c1ccco1,7.57µM*,2.24µM*,?,11.2µM*,6.51µM*,3.98µM*

# Screening data as filed in PubChem.
